Results taken from paper PMC5540273 (PLoS ONE, 2017).

Each molecule was assayed on CHEK1. Conditions: concentration: 1 μM, replicates: in singlicate; n = 1.
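Note: KINOMEscan kinase panel screen.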

Q: Which “%Inh” value does the source give for `CN1CCN(CCCNc2nccc(-c3c(-c4ccc(F)cc4)nn4cc(C(F)(F)F)ccc34)n2)CC1` [GW621581] here?
A: 10%

Q: `C[C@@H]1CC[C@@H](C(=O)Nc2ccccc2)CN1c1cc(-c2ccc3c(N)n[nH]c3c2)nc(N)n1` [GSK2286062] was tested. Which “%Inh” value did it give?
A: 0%

Q: With `Cl.Cl.NCC(NCc1ccc(-c2ccnc3[nH]ccc23)s1)c1ccccc1` (stereo not shown) [GSK1321565] as the molecule, how does the “%Inh” value read?
A: 0%

Q: Which “%Inh” value does the source give for `Nc1n[nH]c2cnc(-c3ccccc3)cc12` [SB-642124] here?
A: 0%

Q: With `COc1cccc(NC(=O)NC2CCN(c3ccnc(Nc4cc(OC)c(OC)c(OC)c4)n3)C2)c1` (stereo not shown) [GSK1379763] as the molecule, how does the “%Inh” value read?
A: 0%

Q: For `COc1cccc(C(=O)Nc2cccc(Oc3ccc4nc(NC(=O)C5CC5)cn4n3)c2)c1`, which “%Inh” value is on record?
A: 15%

Q: How did the “%Inh” value turn out when `c1ccc(-c2n[nH]cc2Nc2ccnc3ccccc23)nc1` [GW694077] was run?
A: 0%

Q: With `O=C(Nc1cccc(-c2nn3ccccc3c2-c2ccnc(Nc3cccc(C(F)(F)F)c3)n2)c1)c1c(F)cccc1F` [GSK292658] as the molecule, how does the “%Inh” value read?
A: 10%

Q: Which “%Inh” value does the source give for `CSc1cccc2c(-c3ccncn3)c(-c3ccc(F)cc3)nn12` [GW514786] here?
A: 81%

Q: `COc1ccc(CNC(=O)NC2CCN(c3ccnc(Nc4ccc(F)cc4)n3)CC2)cc1` [GSK1379788] was tested. Which “%Inh” value did it give?
A: 0%

Q: `COCCOCCOc1cc2ncc3c4ccc(C#N)cc4[nH]c3c2cc1OC` was tested. Which “%Inh” value did it give?
A: 55%

Q: For `FC(F)(F)c1ccc(/C=C/c2cncnc2Nc2ccc3[nH]c(Cc4ccccc4)nc3c2)cc1` [GW709199], which “%Inh” value is on record?
A: 0%

Q: How did the “%Inh” value turn out when `COc1cc(Nc2nccc(N3CCC(NC(=O)Nc4cccc(C(C)=O)c4)C3)n2)cc(OC)c1OC` (stereo not shown) [GSK1379753] was run?
A: 0%

Q: Which “%Inh” value does the source give for `O=C(O)C(F)(F)F.O=C(O)C(F)(F)F.O=c1[nH]ccc2nc(N[C@@H]3CCCNC3)nc(Nc3ccc(S(=O)(=O)N4CCOCC4)cc3)c12` [GSK2177277] here?
A: 100%

Q: How did the “%Inh” value turn out when `Cc1ccc(C(=O)N2CC[C@@H](O)C2)cc1-n1c(C)cc(OCc2ccc(F)cc2F)c(Br)c1=O` was run?
A: 0%

Q: `Cl.c1ccc(-c2ccc3c(Nc4ccc5[nH]ccc5c4)ccnc3c2)nc1` [GW440138] was tested. Which “%Inh” value did it give?
A: 0%

Q: Which “%Inh” value does the source give for `CCCCc1nn2ncccc2c1-c1ccnc(Nc2ccc(N3CCN(C)CC3)cc2)n1` [GW684941] here?
A: 0%

Q: How did the “%Inh” value turn out when `COc1ccc(Nc2nccc(NCCNC(=O)c3cc4ccccc4s3)n2)cc1` [GSK1379896] was run?
A: 0%

Q: `COc1ccc(Nc2nccc(N3CCC(NC(=O)Nc4cccc(OC)c4)C3)n2)cc1` (stereo not shown) [GSK1379742] was tested. Which “%Inh” value did it give?
A: 0%

Q: Which “%Inh” value does the source give for `O=C(Nc1ccccc1F)NC1CCN(c2ccnc(Nc3ccc(F)cc3)n2)CC1` [GSK1379800] here?
A: 0%

Q: `Cn1cc(-c2ccc3c(c2)CCN3C(=O)Cc2cccc(F)c2)c2c(N)ncnc21` [GSK2603358] was tested. Which “%Inh” value did it give?
A: 5%

Q: Which “%Inh” value does the source give for `CCc1ccc(-c2ccc3c(c2)-c2c(cnn2C)S(=O)(=O)N3C)cc1` here?
A: 0%

Q: Which “%Inh” value does the source give for `COc1cc(Nc2nccc(-c3c(-c4cccc(NC(=O)c5c(F)cccc5F)c4)nn4ccccc34)n2)cc(OC)c1OC` [GSK323521] here?
A: 30%

Q: With `O=C(Nc1cccc(Oc2ccc3nc(NC(=O)C4CC4)cn3n2)c1)c1ccccc1C(F)(F)F` as the molecule, how does the “%Inh” value read?
A: 0%

Q: With `O=c1[nH]cc(-c2ccc(N3CCOCC3)cc2)c2sc(-c3cn[nH]c3)cc12` [GSK2276055] as the molecule, how does the “%Inh” value read?
A: 0%

Q: `Cc1cccc(Nc2nc(N[C@H]3CCNC3)ncc2C(N)=O)c1.Cl` [GSK2197149] was tested. Which “%Inh” value did it give?
A: 52%

Q: Which “%Inh” value does the source give for `Nc1ncc(-c2cccnc2)c2scc(-c3ccc4c(c3)CCN4C(=O)Cc3ccccc3)c12` [GSK683281] here?
A: 18%

Q: `Cl.Cl.NCC(C(=O)Nc1cc(Br)c(-c2ccnc3[nH]ccc23)s1)c1ccccc1` (stereo not shown) [GSK1269851] was tested. Which “%Inh” value did it give?
A: 0%

Q: With `Fc1ccc(-c2ncn(C3CCNCC3)c2-c2ccnc(Oc3ccc(-c4ccccc4)cc3)n2)cc1` [SB-245391] as the molecule, how does the “%Inh” value read?
A: 0%

Q: Which “%Inh” value does the source give for `Cl.c1ccc(-c2ccc3c(Nc4ccc5[nH]ncc5c4)ccnc3c2)nc1` [GW440137] here?
A: 0%

Q: For `Cl.NC(=O)c1cccc(Nc2nccc(Nc3ccc(Oc4c(Cl)cccc4Cl)c(Cl)c3)n2)c1` [GW659009], which “%Inh” value is on record?
A: 1%

Q: How did the “%Inh” value turn out when `O=C(Nc1cccc(-c2nn3ncccc3c2-c2ccnc(Nc3ccccc3)n2)c1)c1c(F)cccc1F` [GSK198271] was run?
A: 5%

Q: For `COC(=O)Nc1nc2ccc(Oc3ccc(NC(=O)Nc4cc(C(F)(F)F)ccc4F)cc3)cc2n1C.Cl` [GW692089], which “%Inh” value is on record?
A: 0%

Q: For `Oc1cc(Nc2ccnc3cc(I)ccc23)ccc1F` [GW552771], which “%Inh” value is on record?
A: 2%

Q: With `CC(C)c1nc(-c2cccc(NS(=O)(=O)c3c(F)cccc3F)c2F)c(-c2ccnc(Nc3ccc(N4CCOCC4)nc3)n2)s1` [GSK2008607] as the molecule, how does the “%Inh” value read?
A: 0%

Q: How did the “%Inh” value turn out when `CCn1c(-c2nonc2N)nc2c(C#CC(C)(C)O)nc(OC[C@H](N)c3ccccc3)cc21` [GSK943949] was run?
A: 0%

Q: `CC(C)(C)c1ccc2nccc(Nc3cccc(O)c3)c2c1` [GW856795] was tested. Which “%Inh” value did it give?
A: 74%
